High-throughput results from PubChem BioAssay.
RECQ1 inh-1: inhibitors of human RECQ1 DNA helicase. Potency, µM (highest dose often 57.3 µM), for the others: at the highest dose activity, negative = inhibition, actives largely listed as inhibitors. 240,000 tested, 0.54% active. RECQ1 DNA unwinding, red fluorescence kinetic read. P46063;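 further: plate controls were vehicle for no effect and no enzyme for full effect; nearly all actives have a fitted effect of over 30% in size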
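50 nM RECQ1T1 preincubated 15 min with compound in Tris pH 8.0 buffer with MgCl2, DTT, Tween-20 and 2.5 ug/ml poly(dI-dC); started with 200 nM TAMRA/BHQ-2 forked duplex and 2 mM ATP. Unwinding read as fluorescence (525/598 nm), two reads 2 h apart.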
BLM inh: inhibitors of human Bloom syndrome helicase BLM; P54132; 350,000 tested, 0.2% active; recombinant BLM DNA unwinding, fluorescence dequenching; AID 2528; Potency, µM (titrated, usually from 56.1 µM), without a hit: at the top dose activity change, negative = inhibition, hits mostly inhibitors;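 further: plate controls were vehicle for no effect and no enzyme for full effect; nearly all actives have a fitted effect of over 35% in size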
APE1 inh: APE1 (human) endonuclease inhibition | recombinant APE1, TAMRA/BHQ-2 abasic DNA cleavage fluorescence | Potency, µM (highest dose often 65.8 µM), without a hit: at the top dose activity change, negative = inhibition, actives largely listed as inhibitors | 350,000 tested, 0.35% active;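 further: plate controls were vehicle for no effect and reference inhibitor for full effect; nearly all actives have a fitted effect of over 55% in size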
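APE1 at 0.75 nM preincubated 15 min at room temperature with compound. Reaction then started with 50 nM double-stranded THF-abasic substrate labelled with TAMRA/BHQ-2, and 525/598 nm fluorescence read kinetically. Activity taken as third-minus-first read difference, normalized to DMSO and NSC13755 controls.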
ERG-DNA inh: ERG Ets/DNA interaction inhibition. 370,000 tested, 0.028% active. fluorescence polarization, His-ERG Ets domain / labelled DNA. P11308. Potency, µM (titrated, usually from 76.9 µM), inactives show at the top dose FP activity, negative = inhibition, hits mostly inhibitors; active means well fitted inhibition curve with a large enough effect in the polarisation, with a control signal flat; inconclusive means small, poorly fitted or top-dose-only effect, or effect the other way, or a change in a side signal; inactive means no such curve, though single readings can be large or run the other way; the % refers to the polarisation;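 further: polarization taken with two DNA probes labelled with fluorescein and Texas red; % of control where 0% means no effect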
Target sequence (P11308 whole entry, looked up, the tested form may be a part): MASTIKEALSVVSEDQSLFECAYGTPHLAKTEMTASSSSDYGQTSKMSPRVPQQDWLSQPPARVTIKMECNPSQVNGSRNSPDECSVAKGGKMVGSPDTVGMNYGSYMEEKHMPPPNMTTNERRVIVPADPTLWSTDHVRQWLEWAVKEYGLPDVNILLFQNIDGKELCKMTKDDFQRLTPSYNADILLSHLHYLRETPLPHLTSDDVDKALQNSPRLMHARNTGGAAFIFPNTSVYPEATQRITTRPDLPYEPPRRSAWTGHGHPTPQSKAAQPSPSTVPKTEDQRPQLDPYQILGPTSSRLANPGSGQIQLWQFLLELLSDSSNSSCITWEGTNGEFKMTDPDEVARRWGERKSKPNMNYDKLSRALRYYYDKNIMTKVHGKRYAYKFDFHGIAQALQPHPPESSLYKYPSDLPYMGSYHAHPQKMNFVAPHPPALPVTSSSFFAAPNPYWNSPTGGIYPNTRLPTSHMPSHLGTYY
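His-tagged ERG Ets domain (1 uM in the protein solution; 300mM KCl, 50mM Tris-HCl, 1mM EDTA, 1mM DTT, pH 7.5) received compound, then a probe mix of 5 nM fluorescein-DNA and 100nM Texas-615-DNA. Fluorescence polarization was read for both dyes.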
WRN inhibitor: inhibitors of human WRN helicase; Q14191; WRN helicase unwinding, fluorescent forked duplex, kinetic; Potency, µM (top dose mostly 114 µM), inactives show top-dose activity change, negative = inhibition, most hits filed as inhibitors; 360,000 tested, 0.46% active; AID 651768; further: on the % scale 0 is the no-effect control and ±100 the full control effect; nearly all actives have a fitted effect of over 55% in size
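Kinetic red-fluorescence monitoring (525/598 nm) tracks WRN helicase activity after 100 nM fluorophore-quencher forked duplex and 2 mM ATP are added to 20 nM enzyme pretreated 15 min at room temperature with compound.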
KAT2A inh: inhibitors of human GCN5L2 histone acetyltransferase; GCN5L2 HAT assay, ThioGlo1 CoA-SH fluorescence; Potency, µM (doses to about 58.9 µM), for the others: top-dose activity change, negative = inhibition, actives largely listed as inhibitors; 390,000 tested, 0.21% active; AID 504327; further: on the % scale 0 is the no-effect control and ±100 the full control effect
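Compounds, pin-transferred from DMSO stocks, meet 20nM GCN5L2 for 15 min before the reaction begins with H3(1-25) peptide (75uM) and acetyl-CoA (70uM). Thiol-reactive ThioGlo1 reports CoA release over 20 min at room temperature.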
RECQ1 inh conf: confirmation of human RECQ1 helicase inhibitors | AID 2708 | RECQ1 helicase DNA unwinding, fluorescence | 610 tested, 28% active | Potency, µM (series often up to 229 µM), inactives show at the highest dose activity change, negative = inhibition, actives largely listed as inhibitors | shares compounds with RECQ1 inh-1; further: on the % scale 0 is the no-effect control and ±100 the full control effect; nearly all actives have a fitted effect of over 45% in size
RECQ1 ADP FP: displaces ADP in a fluorescence polarization counter-screen for RECQ1 hits | ADP fluorescence polarization displacement counterscreen | 530 tested, 27% active | shares compounds with RECQ1 inh-1 | Potency, µM (highest dose often 228 µM), without a hit: top-dose activity change, negative = inhibition, usual class: inhibitors | AID 2711; further: on the % scale 0 is the no-effect control and ±100 the full control effect; nearly all actives have a fitted effect of over 45% in size
RECQ1 inh-2: RECQ1 helicase inhibition confirmed, round 2. shares compounds with RECQ1 inh-1. Potency, µM (series often up to 119 µM), without a hit: at the top dose activity, negative = inhibition, most hits filed as inhibitors. recombinant RECQ1 DNA unwinding, red fluorescence. 1,100 tested, 15% active; further: on the % scale 0 is the no-effect control and ±100 the full control effect; nearly all actives have a fitted effect of over 50% in size
Active calls of the source: *; i = inactive; ? = inconclusive; nt = no result given; [ ] = remark or other dose. An excerpt weighted towards active compounds, which were near 0.88% of everything screened. Unless noted, the call rests on the fitted dose curve; in most records, active means well fitted curve in the direction sought with a large enough effect; inconclusive means small, poorly fitted or top-dose-only effect, or another doubt; inactive means no such curve, though single readings can be large; an effect the other way counts as inactive or inconclusive. Potency means the concentration at half of the fitted maximal effect.

SMILES	RECQ1 inh-1	BLM inh	APE1 inh	ERG-DNA inh	WRN inhibitor	KAT2A inh	RECQ1 inh conf	RECQ1 ADP FP	RECQ1 inh-2
N/C(=N\NC(=O)c1ccccc1Cl)c1cc2ccccc2oc1=O	28µM*	-7%	4%	-2%	-5%	-3%	nt	nt	-6%
CCOc1ccc(/C=C/C(=O)c2cc(Br)ccc(=O)c2O)cc1	22µM*	-17%	21%	10%	?	-20%	nt	nt	?
CCOc1cccc(=O)c2c(C)n(C)c(C)c12	?	-23%	?	0%	-24%	-2%	nt	nt	-3%
COc1cc(OC)c(NC(=O)c2c(C)oc3nc(C)nc(N4CCOCC4)c23)cc1Cl	nt	-2%	nt	7%	nt	-1%	nt	nt	nt
COc1c(C)cc(S(=O)(=O)NCCc2c(C)[nH]c3ccccc23)c(C)c1C	nt	-14%	nt	0%	nt	-15%	nt	nt	nt
O=C(/C=C/c1ccccc1)NCCc1ccccc1	18µM*	-20%	7.9µM*	-4%	-11%	?	11%[114 µM]	?	?
Cc1nc(C(=O)N(C)C)nn1-c1ccc(Cl)cc1Cl	-6%	3%	15%	-1%	2%	2%	nt	nt	nt
CCOC(=O)CNC(=O)CSc1nnc(-c2ccco2)n1N	i	-4%	-7%	-3%	0%	-3%	nt	nt	nt
CCCCCn1c(C)c2c(OCC)cccc(=O)c2c1C	32µM*	-12%	-8%	-8%	-3%	-12%	nt	nt	-11%
CCN1CCN(C(c2ccc(F)cc2)c2c(O)cc(C)n(CCOC)c2=O)CC1 (centres undefined)	nt	1%	nt	0%	nt	1%	nt	nt	nt
Cc1ccc(/C=C/C(=O)c2nc3ccccc3[nH]2)cc1	10µM*	-21%	-6%	8%	-9%	-5%	2%[114 µM]	-14%[91.9 µM]	-29%
O=C(COC(=O)c1cccc(S(=O)(=O)N2CCN(c3ccccc3)CC2)c1)NCc1ccco1	35µM*	18µM*	?	-10%	?	17%	nt	nt	?
CCCOC(=O)c1cc(-c2ccc(/C=C3/C(=O)N(C)C(=O)C(C#N)=C3C)o2)ccc1Cl	nt	nt	nt	8%	-7%[11.6 µM]	nt	nt	nt	nt
COc1cccc(=O)c2c(C)n(-c3cc(C)cc(C)c3)c(C)c12	-10%	-8%	-6%	-13%	1%	-5%	nt	nt	nt
CCN1/C(=C/c2cc[n+](CCCS(=O)(=O)[O-])c3ccccc23)Sc2ccccc21	?	-12%	?	?	-13%	-9%	nt	nt	56µM*
Cc1ccc(-n2nc(C)c3c2OC(N)=C(C#N)C3c2ccoc2)cc1 (centres undefined)	?	-6%	?	6%	-29%	-6%	nt	nt	-7%
Cc1cc(C)c(Nc2cc(S(=O)(=O)O)c(N)c3c2C(=O)c2ccccc2C3=O)c(C)c1	?	-30%	?	3%	56µM*	?	nt	nt	32µM*
O=C(O)CCc1ccc(S(=O)(=O)Nc2cc(C(F)(F)F)ccc2N2CCCC2)cc1	nt	nt	?	-3%	?	-6%	nt	nt	nt
COc1ccc(Cl)cc1NC(=O)CN(C)CC(=O)Nc1ccc(C)cc1Br	35µM*	-8%	-12%	-1%	-4%	-13%	nt	nt	-19%
Cc1cc(C(=O)CSc2nnc(-c3ccco3)o2)c(C)n1CC1COc2ccccc2O1 (centres undefined)	32µM*	-9%	?	-9%	-2%	-10%	nt	nt	-10%
O=C(CN1CCN(C(=O)CN2C(=O)NC3(CCCC3)C2=O)CC1)Nc1cccc(F)c1	nt	nt	17%	-8%	-7%	-5%	nt	nt	nt
COc1ccccc1NC(=S)NC(=O)/C=C/c1ccco1	?	-19%	?	9%	?	-8%	nt	nt	?
O=C(c1ccccc1)N1CCC(c2nc(-c3ccc(S(=O)(=O)N4CCOCC4)cc3)no2)CC1	i	-4%	-1%	5%	4%	-3%	nt	nt	nt
Cc1ccc(/C=C/C(=O)NCc2ccccn2)o1	?	?	?	-4%	50µM*	-24%	nt	nt	18µM*
CC(C)(C)n1ncc2c(=O)n(Cc3ccc(C(F)(F)F)cc3)cnc21	nt	nt	6%	nt	nt	nt	nt	nt	nt
O=c1nc(/C=C/c2cccn2-c2ccc([N+](=O)[O-])cc2)cc(C(F)(F)F)[nH]1	35µM*	-27%	0%	3%	?	-27%	nt	nt	?
CN(C)c1ccc(/C=C/c2cccc[n+]2[O-])cc1	i	-1%	3%	3%	9%	-4%	nt	nt	nt
COCCNC(=O)CCc1c(C)n(C)c2cc(-c3cc(OC)c(OC)c(OC)c3)nn2c1=O	nt	2%	nt	1%	nt	-2%	nt	nt	nt
